Hits are enriched below; roughly 20% of the tested compounds scored in any of these assays.
HCMV antiviral – qHTS Assay for inhibitors of the human cytomegalovirus (HCMV). AID 1259415, 2018. activity change, negative = inhibition, % at 57.5 µM. HFF cells, HCMV-luciferase reporter, 72 h; active compounds read low. hit rate 4.5% among 410,000; in the data active = activity change below about -60%; inconclusive = no clear call, values can overlap the other calls; inactive = above about -39%
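HFF cells seeded 16 h at 37C, treated with compounds, infected with luciferase-reporter HCMV at MOI 1 PFU/cell; luciferase read at 72 h post infection, normalized to buffer-only and Salinomycin controls.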
Pf growth 96h – Primary qHTS for delayed death inhibitors of the malarial parasite plastid, 96 hour incubation. P. falciparum luciferase reporter growth, 96 h. Potency, µM (titrated, usually from 28.7 µM), most hits filed as inhibitors. hit rate 6.9% among 320,000. AID 504834, 2011
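Two-generation exposure (96 h) targets delayed-death phenotype. Reporter parasites carrying integrated firefly luciferase, in red cells at 2% hematocrit and 0.05% parasitemia final, kept at 37 C, 5% CO2; luminescence loss indicates inhibition.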
CHX counter – Cycloheximide Counterscreen for Small Molecule Inhibitors of Shiga Toxin. cell reporter, cycloheximide protein synthesis inhibition counterscreen. max response, %. hit rate 12% among 300,000; in the data active = max response mostly above about 13%, no sharp cut-off; inactive = mostly below about 14%; note: read at 38.3 µM for the half of the compounds with a filed dose
Shiga inhibitor – A qHTS for Small Molecule Inhibitors of Shiga Toxin. inhibition, % at 38.7 µM. Vero cells, Shiga toxin protein synthesis inhibition reporter. AID 2315, 2010. hit rate 9.2% among 290,000; in the data active = inhibition mostly above about 28%, no sharp cut-off; inactive = mostly below about 43%
Pf growth 48h – Primary qHTS for delayed death inhibitors of the malarial parasite plastid, 48 hour incubation. P. falciparum luciferase growth in erythrocytes, 48 h. Potency, µM (titrated, usually from 28.7 µM), usual class: inhibitors. hit rate 5.9% among 310,000. AID 504832, 2011
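Read-out is firefly luciferase luminescence from an integrated reporter in P. falciparum, so falling signal marks reduced parasite growth. Infected erythrocytes were at 2% hematocrit and 0.1% parasitemia (final) in Albumax-supplemented RPMI 1640.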
Of the large screens only hits and unclear results are named; the others gave an inactive call. Unless noted, calls come from the whole dose curve; as a rule, active = well fitted inhibition curve with a large enough effect; inconclusive = small, poorly fitted or top-dose-only effect, or another doubt; inactive = no such curve, though single readings can be large or run the other way.

C[C@H](CO)N1C[C@H](C)[C@H](CN(C)S(=O)(=O)c2ccc(C#N)cc2)OCc2cnnn2CCCC1=O	none (no result: Pf growth 96h, CHX counter, Shiga inhibitor, Pf growth 48h)
COc1cccc(NC(=O)/C(C#N)=C/c2c(C)n(Cc3ccccc3)c3ccccc23)c1	none (no result: Pf growth 96h, CHX counter, Shiga inhibitor, Pf growth 48h)
O=C(CCN1C(=O)C2CCCCC2C1=O)Nc1nc(-c2ccccc2)cs1 (configuration not stated)	CHX counter 17.1
CN(C)C1=NC[C@H](Cc2ccccc2)N1CC1CCCCCC1	Pf growth 96h inconclusive, Pf growth 48h 12µM (no result: CHX counter, Shiga inhibitor)
CCOC(=O)N1CCN(Cc2nc(N)nc(Nc3ccc(C)cc3C)n2)CC1	none
NS(=O)(=O)c1ccc(CCNC(=O)CCc2nc3ccccc3s2)cc1	none
Cc1cccc(C(=O)NCC(=O)N2CCCC2)c1	CHX counter 12, Shiga inhibitor 49
C=CCn1c(SCC(=O)N(CCOC)c2c(N)n(CCCC)c(=O)[nH]c2=O)nnc1-c1ccc(Cl)cc1	none (no result: CHX counter, Shiga inhibitor)
CCOCc1c(C(=O)OCC(=O)Nc2ccc(C)c(S(=O)(=O)N(C)C)c2)oc2ccccc12	none
CC1=NN(c2ccc(Br)cc2)C(=O)/C1=C/c1ccc(-c2ccccc2C(=O)O)o1	none (no result: Shiga inhibitor)
CC(C)(C)CC(=O)NCCc1csc(-c2ccccc2)n1	CHX counter 21.8, Shiga inhibitor 34.0
O=C(NCc1ccc2c(c1)OCO2)c1cc(-c2ccccc2)on1	none (no result: Pf growth 96h)
CCN1CCN(c2ncnc3c2cnn3-c2ccc(Cl)cc2)CC1	CHX counter 45, Shiga inhibitor 74
COCCNC(=O)CSc1nc2scc(-c3ccccc3)c2c(=O)[nH]1	none
Cc1cccc(N(C(=O)Cn2nnc(-c3ccc(F)cc3)n2)C(C(=O)NC(C)(C)C)c2ccncc2)c1 (configuration not stated)	Pf growth 48h inconclusive
CCOc1cc(/C=C/c2cc(C(F)(F)F)[nH]c(=O)n2)ccc1O	HCMV antiviral -98.4, Pf growth 48h inconclusive
COc1ccc(OC)c(NC(=O)c2ccccc2N(C)S(=O)(=O)c2ccc(C)cc2)c1	Pf growth 96h inconclusive
Cc1ccccc1C(=O)Nc1sc2c(c1C(=O)N1CCC(C)CC1)CCC(C)C2 (configuration not stated)	none (no result: Pf growth 96h, CHX counter, Shiga inhibitor, Pf growth 48h)
O=C(NCCSCc1c(F)cccc1Cl)c1ccco1	CHX counter 29, Pf growth 48h inconclusive
O=C(NCCOc1ccc(Cl)cc1)c1ccco1	Pf growth 96h 2.1µM
CC(C)c1c(C(=O)N/N=C/c2ccc3c(c2)OCO3)nnn1-c1nonc1N	HCMV antiviral inconclusive
Cn1nnnc1Sc1ncnc2scc(-c3ccsc3)c12	HCMV antiviral -97.1 (no result: Pf growth 96h, CHX counter, Shiga inhibitor, Pf growth 48h)
Cc1noc(C)c1-c1nc(CSc2ccccc2)no1	CHX counter 21
Cc1ccc(Nc2cc(C)c3c(O)cccc3n2)cc1C	Pf growth 96h 2.6µM, CHX counter 46, Shiga inhibitor 76, Pf growth 48h 2.6µM
CCOCCCNC(=O)c1ccccc1OC1CCN(S(C)(=O)=O)CC1	CHX counter 12
CCN1CCN(CCCNC(=O)Cn2nc(C)n3c(cc4c(OC)cccc43)c2=O)CC1	none (no result: Pf growth 96h, CHX counter, Shiga inhibitor, Pf growth 48h)
COc1ccc(NC(=O)c2ccc3c(c2)N(Cc2cccc(Cl)c2)C(=O)c2ccccc2S3(=O)=O)cc1Cl	none (no result: Pf growth 96h, CHX counter, Shiga inhibitor, Pf growth 48h)
CCCCS(=O)CC(CS(=O)CCCC)OC(=O)c1ccccc1 (configuration not stated)	Pf growth 96h 6.57µM
CCOC(=O)c1c(NC(=O)COc2ccccc2F)sc2c1CC(C)(C)NC2(C)C	Pf growth 96h inconclusive, Pf growth 48h 12µM (no result: CHX counter, Shiga inhibitor)
CCOC(=O)Cc1csc(NC(=O)CCc2ccc(S(=O)(=O)N3CCOCC3)cc2)n1	Pf growth 96h inconclusive, Pf growth 48h 2.6µM
Cc1ccccc1NS(=O)(=O)c1ccc2[nH]cc(C(=O)NCCc3ccccc3)c(=O)c2c1	Pf growth 96h inconclusive, Pf growth 48h 15µM (no result: CHX counter, Shiga inhibitor)
COc1ccc(C(C(=O)Nc2ccc3c(c2)OCCO3)n2c(=O)c(-c3ccco3)nc3ccccc32)cc1 (configuration not stated)	none (no result: Pf growth 96h, CHX counter, Shiga inhibitor, Pf growth 48h)
Nc1ncc(Br)cc1N=Cc1ccccc1	CHX counter 75, Shiga inhibitor 27
C1CCN=C(Nc2nc3c(s2)CCCC3)CC1	Pf growth 96h inconclusive, CHX counter 39, Shiga inhibitor 120
O=C(O)CCCNC(=O)c1ccccn1	Pf growth 96h inconclusive
COC(=O)/C(=C/c1cccc([N+](=O)[O-])c1)NC(=O)c1ccc(OC)cc1	CHX counter 53, Shiga inhibitor 76
COCCN(C(=S)Nc1cccc(OC)c1)C1CCN(C(C)C)CC1	Pf growth 96h 13.1µM
COc1nc(N)c(C#N)c(-c2ccc(N(C)CCC#N)cc2)c1C#N	Pf growth 48h inconclusive
CNC(=O)c1ccc(NC(=O)Nc2ccccc2)cc1	Pf growth 96h inconclusive, CHX counter 30, Shiga inhibitor 50
COc1ccc(OC)c(NC(=O)c2cc(-c3cc(Cl)ccc3O)n[nH]2)c1	HCMV antiviral inconclusive, Pf growth 96h 8.3µM, Pf growth 48h 1.7µM

High-throughput results from PubChem.
